# Screening results as filed in PubChem BioAssay.
# Most compounds without a hit are left out; they make up all but 4.2% or so of the library.
# TCR act – T cell receptor activation; primary human leukocytes, anti-CD3, IL-2 HTRF, 48 h; Potency, µM (top dose mostly 9.22 µM), for the others: at the top dose activation of IL-2 secretion, actives largely listed as activators; 330,000 tested, under 10 active; further: % of control where 0% means no effect
#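 TCR engagement came from a-CD3 beads alone, with compounds added to primary human leukocytes for 48 hr. Secreted IL-2 bridged europium cryptate- and d2-labelled anti-IL-2 antibodies, giving FRET emission at 665nm after 320nm excitation.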
# uPA generation – inhibitors of cell surface uPA generation; cell surface uPA generation assay, qHTS; Potency, µM (titrated, usually from 38.3 µM), for inactives: at the highest dose activity change, negative = inhibition, usual class: inhibitors; 0.31% of 330,000 active; active means well fitted inhibition curve with a large enough effect; inconclusive means small, poorly fitted or top-dose-only effect; inactive means no such curve, though single readings can be large or run the other way; tested in mouse RAW 264.7 cells; further: potency means the concentration at half of the fitted maximal effect; on the % scale 0 is the no-effect control and ±100 the full control effect; nearly all actives have a fitted effect of over 55% in size
# ClpP mod – qHTS Assay for Activators of ClpP; ATP-dependent Clp protease proteolytic subunit (Bacillus subtilis (strain 168)), P80244; purified B. subtilis ClpP, FRET peptide cleavage, 20 min; Potency, µM (highest dose often 57.5 µM), for the others: at the top dose activity change, negative = active; 1.9% of 340,000 active; active means well fitted falling curve with a large enough effect; inconclusive means small, poorly fitted or top-dose-only effect; inactive means no such curve, though single readings can be large or run the other way; further: potency means the concentration at half of the fitted maximal effect; the source files actives as falling curves though it sought activators and does not explain the sign; nearly all actives have a fitted effect of over 65% in size
# Target sequence (P80244 whole entry, looked up): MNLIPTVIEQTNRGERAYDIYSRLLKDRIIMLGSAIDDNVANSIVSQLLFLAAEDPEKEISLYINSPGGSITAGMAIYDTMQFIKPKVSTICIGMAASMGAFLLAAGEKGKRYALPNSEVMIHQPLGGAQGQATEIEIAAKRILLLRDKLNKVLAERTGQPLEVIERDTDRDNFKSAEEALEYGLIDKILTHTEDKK
#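 ClpP 10 microg/mL final, pH 8 Tris/KCl buffer with BSA, glycerol, Tween-20; compound pinned in; FRET-FV substrate; RT 20 min; Ex320/Em430; ΔFRET vs ADEP 5.8 microM, DMSO, no enzyme.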
# Sfp PPTase inh – Sfp phosphopantetheinyl transferase inhibition; Q9F4F7; Biochemical Sfp PPTase activity, qHTS; Potency, µM, for inactives: largest response in the series, negative = inhibition, hits mostly inhibitors; 3.5% of 310,000 active; AID 1490;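 further: the enzyme is Sfp with the accession as filed and its product quenches rhodamine fluorescence; potency means the concentration at half of the fitted maximal effect; 0% = enzyme reaction without inhibitor and -100% = no enzyme wells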
#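 With Hepes-Na pH 7.6 buffer containing 10 mM MgCl2, Sfp (15 nM) modified BHQ-2-YbbR (12.5 uM) using rhodamine-CoA (5 uM). Two reads 30 minutes apart at 525/598 nm yielded each well's rate.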
# Numbers without * were called inactive; ? = inconclusive; . = no result shown; [ ] = another dose, or the depositor's remark. Unless noted, the call rests on the fitted dose curve; in most records, active means well fitted curve in the direction sought with a large enough effect; inconclusive means small, poorly fitted or top-dose-only effect, or another doubt; inactive means no such curve, though single readings can be large; an effect the other way counts as inactive or inconclusive.
SMILES,TCR act,uPA generation,ClpP mod,Sfp PPTase inh
CCSS(=O)(=O)c1cccc2cccnc12,7.5%,7.6%,.,20µM*
Clc1ccc(-c2csc(N/N=C\c3cccnc3)n2)cc1,8.6%[46.1 µM],0.7%,1.9%,56.2µM*
CCCN1Cc2cccc(C(=O)Nc3cc(C)cc(C)c3)c2C1=O,.,.,-0.3%,.
Nc1c(C(=O)NCc2ccccc2)c2nc3ccccc3nc2n1-c1ccc2c(c1)OCO2,1.2%,5.3%,22.4µM*,-12.2%
CCOC(=O)c1sc(N)c(C(=O)OCC)c1C,-2.3%,-15.0%,1.1%,1.2%
N#Cc1c(Nc2ccccc2)s[nH]c1=O,8.4%,-8.0%,-4.6%,20µM*
O=C(C[N+]12CN3CN(CN(C3)C1)C2)c1ccc(I)cc1,.,.,-2.6%,.
Cc1ccc(CNC(=O)Cn2ccc3cc(S(=O)(=O)N4CCCC4)ccc32)o1,-1.2%,-23.9%,-4.6%,50.1µM*
O=C(COC(=O)c1cncc(Br)c1)Nc1ccc(F)c(F)c1F,-26.9%,2.4%,-0.6%,.
Cc1cc(=O)oc2cc(OCC(=O)Nc3c(C)n(C)n(-c4ccccc4)c3=O)c(Cl)cc12,-7.2%,-1.2%,31.6µM*,.
CC(C)[C@H](NC(=O)[C@@H](Cc1c[nH]c2ccccc12)NC(=O)[C@H](Cc1ccc(O)cc1)NC(=O)[C@@H](N)CC(=O)O)C(=O)N[C@H](Cc1c[nH]c2ccccc12)C(=O)N[C@H](Cc1c[nH]c2ccccc12)C(=O)N[C@@H](CCCCN)C(N)=O,.,.,.,-14.0%
COc1ccc(OC(C)C(=O)N(C)Cc2nc(-c3cccc(C)c3)no2)cc1 (configuration not stated),-8.7%,-0.3%,.,-2.3%
CCC(C)Nc1nc(-c2c[nH]c3ccccc23)cs1 (configuration not stated),0.2%,0.0%,.,?
Clc1ccc(OCCCc2nc(-c3ccncc3)no2)c(Cl)c1,4.9%,0.3%,-5.8%,-22.4%
Cc1ccc(CC2CC(=O)N(c3ccc(C)cc3)C2=O)cc1 (configuration not stated),1.0%,2.3%,-0.3%,11.4%
Cc1ccsc1/C=N/NC(=O)c1cccs1,7.6%[46.1 µM],-7.3%,0.0%,2.2%
Cc1ccccc1-c1cc2nc(C)c(C)c(=O)n2[nH]1,.,2.4%,29.1%,-1.9%
Cc1ccc(C)c(OCc2cc(C(=O)NC(c3ccccn3)C(F)(F)F)no2)c1 (configuration not stated),-19.1%,22.4%,-2.2%,.
CCOC(=O)/C(C#N)=C/c1c(N2CCN(c3ccc(OC)cc3)CC2)nc2c(C)cccn2c1=O,-14.2%,0.0%,31.6µM*,1.9%
COc1ccc(N2CCN(C(=O)CCc3ccc(S(=O)(=O)NCC(C)C)cc3)CC2)cc1,-1.7%[46.1 µM],-5.3%,25.1µM*,9.3%
c1ccc(-c2nc(N3CCOCC3)c3ccccc3n2)nc1,-52.0%,-2.7%,2.8%,14.1µM*
CNC(=O)c1c(NC(=O)c2cc(=O)c3cc(C)c(C)cc3o2)sc2c1CCCC2,.,.,-0.2%,.
O=C(Nc1cccnc1Cl)c1cc2ccccc2o1,-0.6%,?,0.7%,1.5%
CC(=O)Nc1cccc(CP(=O)(c2ccccc2)c2ccccc2)c1,-2.6%,0.7%,31.6µM*,15.9%
Cc1cccc(C)c1NCc1n[nH]c(=S)n1-c1ccccc1,-3.4%,.,0.7%,79.4µM*
SMILES,TCR act,uPA generation,ClpP mod,Sfp PPTase inh
COc1ccc(S(=O)(=O)N2CCOCC2)cc1NC(=O)COc1ccc(C(C)=O)cc1OC,-4.5%,1.1%,-19.0%,.
O=C(Nc1ccc2oc(=O)ccc2c1)c1ccco1,8.1%,-8.3%,28.2µM*,6.5%
O=C(NCc1ccccc1)Nc1cccn(Cc2ccccc2F)c1=O,0.2%[46.1 µM],?,20µM*,-0.7%
CCOC(=O)CNC(=O)Nc1nnc(-c2ccc(OCC)cc2)o1,.,-4.9%,6.31µM*,8.9%
CN(C(=O)c1cccc(C#CC(C)(C)O)c1)C1CCCN(Cc2ccccc2F)C1 (configuration not stated),-2.2%,13.2%,2.3%,7.2%
CCN(CC)S(=O)(=O)c1nnc(NC(=O)COc2ccccc2F)s1,.,.,-2.5%,.
Cc1cc(C)nc(SCc2nnc(SCC(N)=O)n2Cc2ccco2)n1,-19.5%,6.8%,0.2%,0.9%
N#C/C(=C\c1ccc([N+](=O)[O-])o1)C(=O)Nc1ccc(F)cc1,0.7%,-1.2%,.,39.8µM*
CC(=O)c1ccc(NC(=O)Cn2c(=O)c3cccn3c3ccccc32)cc1,.,.,-4.2%,.
